# BJeLR lethal: BJeLR cell viability loss; BJeLR (HRASV12) viability, CellTiter-Glo ATP luminescence, 48 h; inhibition, % (concentration not given with the values); 300,000 tested, 0.17% active; AID 1554; in the data active means inhibition above about 50%
# DUSP3 inh: blocks human VHR1 dual specificity phosphatase. P51452. recombinant VHR phosphatase, pNPP absorbance. inhibition, % at 13.3 µM. 290,000 tested, 0.52% active. AID 1654; in the data active means inhibition above about 50%
# PrPC TRFRET: reduces human prion protein on the cell surface; 370,000 tested, 0.43% active; inhibition, % at 13.8 µM; cell surface PrPC, TR-FRET read-out; P04156; in the data active means inhibition above about 24%; further: 0% = median of the test wells and 100% = reference compound wells
# SARS 3CLpro inh: SARS-CoV 3CLpro protease inhibition | recombinant SARS-CoV 3CLpro, quenched FRET peptide cleavage | 290,000 tested, 0.14% active | P0C6X7 | AID 1706 | inhibition, % at 6 µM; in the data active means inhibition above about 12%
# PrPC confirm: confirmation of inhibitors of cell surface human prion protein; cell surface PrPC level, TR-FRET; shares compounds with PrPC TRFRET; 1,500 tested, 65% active; inhibition, % at 13.8 µM; in the data active means inhibition above about 25%
# LD9 cytotox: counter-screen for PrPc inhibitors: cytotoxicity in LD9 cells; shares compounds with PrPC TRFRET; luminescence viability; inhibition, % at 13.8 µM; 1,500 tested, 29% active; AID 743201; in the data active means inhibition above about 9.5%
# The depositor's hits bear a star; nt = no result given. An excerpt weighted towards active compounds, which were near 1.1% of everything screened.
SMILES,BJeLR lethal,DUSP3 inh,PrPC TRFRET,SARS 3CLpro inh,PrPC confirm,LD9 cytotox
CCOc1ccc(C2SCC(=O)Nc3c2c(=O)[nH]n3C2CCCCCC2)cc1 (stereo unspecified),4,8,51*,3,5,-3
CC(C)C(=O)NC(c1cccc([N+](=O)[O-])c1)c1ccc2cccnc2c1O (stereo unspecified),19,12,29*,1,22,28*
COC1=C[C@H](C(=O)NC2CCN(Cc3ccccc3)CC2)[C@H](C)[C@@H](c2ccccc2)CC1=O,nt,nt,-7,nt,nt,nt
C=C1C(=O)OC2CC1C(OC(C)=O)CC(C)=CCCC(C)=CCCC2(C)O (stereo unspecified),nt,nt,29*,nt,33*,43*
CC(C)C[C@H]1CN(CCCC[C@H]2CNC(=O)C(=O)N2CCc2ccccc2)C(=O)C(=O)N1CC1CCCCC1,nt,nt,2,nt,nt,nt
COc1nc(-c2ccccc2)c2cc(Br)ccc2n1,-17,nt,36*,nt,71*,4
COc1ccc(OC)c(C2C(C(N)=O)=C(C)Nc3nc(-c4cccc(Cl)c4)nn32)c1 (stereo unspecified),0,3,42*,2,34*,0
COC(=O)[C@H](CC(C)C)N(Cc1cn(Cc2ccc(C)cc2)nn1)S(=O)(=O)c1ccc(F)cc1Br,nt,nt,7,nt,nt,nt
COC(C(=O)N/N=C(\C)c1ccc(O)cc1)c1ccccc1 (stereo unspecified),2,5,2,-9,nt,nt
O=S(=O)(Nc1cccc2cccnc12)c1ccccc1,74*,-47,54*,-3,39*,81*
NC(c1csc(Nc2ncccn2)n1)c1ccccc1Cl (stereo unspecified),nt,nt,33*,nt,19,-8
Cc1cc2ccccc2n1CCNC(=O)C1CCCCC1,-4,-15,36*,5,11,-2
Cn1c(COc2ccccc2O)[n+](C)c2ccccc21,8,10,-6,-8,nt,nt
Cc1cc2ccccc2n1CCNC(=O)C1CC1,-2,33,28*,-4,7,-2
CCc1ccc(OC)c(S(=O)(=O)Nc2ccc(Cc3ccncc3)cc2)c1,23,17,42*,-10,30*,8
COc1ccc(CC(N)c2csc(Nc3nccc(C(F)(F)F)n3)n2)cc1 (stereo unspecified),nt,nt,-7,nt,nt,nt
Fc1c(F)c(-n2nnc3ccccc32)c(F)c(F)c1Cl,-2,6,6,1,nt,nt
COc1ccc(NC(=O)c2nnn(CC(=O)Nc3ccc4c(c3)OCO4)c2N)cc1OC,11,-17,-4,1,nt,nt
CCOC(=O)[C@]12Cc3cc(C)ccc3[C@H]1N(CCC(=O)OC)C(=O)c1ccccc12,nt,nt,11,nt,nt,nt
O=c1cccc2n1Cc1cc3ccccc3nc1-2,3,20,-25,-1,nt,nt
Cc1ccc2c(Cl)c(C(=O)NCC3CCCO3)sc2c1 (stereo unspecified),1,12,25*,0,37*,1
COc1cc(/C=C\C(=O)NCc2ccc3c(c2)cc(C)n3C)cc(OC)c1OC,-2,-4,68*,-1,8,-6
CCCCC(=O)NC(c1ccc(N(C)C)cc1)c1ccc2cccnc2c1O (stereo unspecified),57*,30,27*,-1,25*,16*
O=C(O)c1ccccc1SCc1csc(-c2ccccc2)n1,4,12,76*,1,60*,-4
CN1/C(=C\C=C\C2=[N+](C)c3ccc4ccccc4c3C2(C)C)C(C)(C)c2ccccc21,nt,19,nt,-5,nt,nt
SMILES,BJeLR lethal,DUSP3 inh,PrPC TRFRET,SARS 3CLpro inh,PrPC confirm,LD9 cytotox
CC(=O)Nc1ccc(NC(=O)C(C)OC(=O)c2ccc(S(=O)(=O)N3CCCCCC3)cc2)cc1 (stereo unspecified),nt,nt,4,nt,nt,nt
CCCCCCCC/C=C\CCCCCCCC(=O)NCCc1ccc(O)c(O)c1,nt,nt,83*,nt,44*,65*
Cc1ccc2c(c1)C(CS(=O)(=O)NCC(C)C)NC2 (stereo unspecified),nt,nt,-7,nt,nt,nt
N#Cc1c(-c2ccccc2)nc(SCC(=O)Nc2ccccc2)[nH]c1=O,nt,-22,28*,-1,39*,-5
CCOC(=O)[C@]12CCCC=C1N(Cc1ccc(Cl)cc1Cl)C(=O)[C@H](CC(=O)NCc1cccc3ccccc13)C2,nt,nt,-1,nt,nt,nt
O=C(/C=C/c1ccccc1Cl)Nc1ccncc1,6,4,-8,-4,nt,nt
C=C1C(=O)O[C@H]2[C@H]1[C@H](OC(=O)CC(=O)O[C@@H]1C[C@@H](C)[C@@H]3C=CC(=O)[C@@]3(C)[C@H]3OC(=O)C(=C)[C@H]13)C[C@@H](C)[C@H]1C=CC(=O)[C@]12C,0,4,16,nt,nt,nt
Cc1cc2sc(C(=O)O)c(C)c2s1,-6,22,30*,4,42*,-6
C[C@@]12C(=O)Nc3ccccc3C(=O)N1[C@H]1c3cc(Cl)ccc3OC[C@@H]1[C@@H]2c1ccccc1,nt,nt,3,nt,nt,nt

# Screening results: PubChem, several laboratories
